For some assays here: Measured potencies and affinities stand elsewhere.
Assays:
Design in all cases: scale not given: direction of the effect not stated beside the values
[1] = biological target: Protein translocase subunit SecA (Escherichia coli (strain K12)) (UniProt P10408); test: Assay to Identify E. coli SecA ATPase Inhibitors; assay type: functional; settings: 30 µM
[2] = biological target: T1, Ubiquitin-activating enzyme e1, putative (Leishmania donovani (strain BPK282A1)) (UniProt E9BSI1); test: Leishmania donovani Ubiquitin Activating Enzyme (LdE1); assay type: functional; settings: 30 µM
T1 sequence (whole entry): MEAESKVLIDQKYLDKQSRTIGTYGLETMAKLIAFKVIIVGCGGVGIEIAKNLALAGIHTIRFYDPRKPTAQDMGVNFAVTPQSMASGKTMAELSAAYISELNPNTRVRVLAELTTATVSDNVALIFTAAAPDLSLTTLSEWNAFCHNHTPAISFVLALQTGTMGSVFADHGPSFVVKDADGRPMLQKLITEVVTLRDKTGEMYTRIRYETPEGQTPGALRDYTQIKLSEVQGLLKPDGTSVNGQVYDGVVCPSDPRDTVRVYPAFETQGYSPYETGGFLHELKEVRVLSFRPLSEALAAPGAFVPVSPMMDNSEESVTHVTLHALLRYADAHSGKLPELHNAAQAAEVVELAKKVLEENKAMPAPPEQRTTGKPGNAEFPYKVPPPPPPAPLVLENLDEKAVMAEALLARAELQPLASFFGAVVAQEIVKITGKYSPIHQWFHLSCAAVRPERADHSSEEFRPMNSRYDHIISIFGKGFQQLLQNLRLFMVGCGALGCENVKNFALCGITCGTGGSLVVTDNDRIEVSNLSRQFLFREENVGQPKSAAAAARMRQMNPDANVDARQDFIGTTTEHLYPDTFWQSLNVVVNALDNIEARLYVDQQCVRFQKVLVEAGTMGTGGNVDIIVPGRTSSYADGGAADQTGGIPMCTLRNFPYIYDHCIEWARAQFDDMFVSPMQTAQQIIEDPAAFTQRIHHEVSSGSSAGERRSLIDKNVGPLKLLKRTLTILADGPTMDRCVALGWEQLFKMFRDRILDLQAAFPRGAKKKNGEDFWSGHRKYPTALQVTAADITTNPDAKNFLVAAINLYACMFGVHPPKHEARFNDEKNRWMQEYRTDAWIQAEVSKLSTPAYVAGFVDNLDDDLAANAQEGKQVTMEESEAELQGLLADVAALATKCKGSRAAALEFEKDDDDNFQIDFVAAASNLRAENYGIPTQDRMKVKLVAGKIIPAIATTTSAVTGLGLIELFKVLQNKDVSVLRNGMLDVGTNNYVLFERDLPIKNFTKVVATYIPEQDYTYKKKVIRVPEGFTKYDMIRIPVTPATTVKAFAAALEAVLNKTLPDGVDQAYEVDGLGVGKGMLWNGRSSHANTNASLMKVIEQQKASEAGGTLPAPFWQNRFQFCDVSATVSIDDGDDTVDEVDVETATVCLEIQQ

[3] = biological target: AMP-activated protein kinase, AMPK (Homo sapiens) (UniProt P54646+O43741+P54619+Q9UGJ0+Q9Y478+Q13131+Q9UGI9); test: AMP-dependent Kinase enzyme assay. An in vitro enzyme assay that detects ADP turnover that is directly proportional to AMPK activity. This uses naive AMPK that is activated during the assay with MK-8722; assay type: functional; settings: 30 µM
[4] = biological target: Sialic acid-binding Ig-like lectin 9 (Homo sapiens) (UniProt Q9Y336); test: Hs-Siglec9 ALPHAscreen SOP 20170721; settings: 10 µM
Sequence of Sialic acid-binding Ig-like lectin 9 (Homo sapiens) (Q9Y336 whole entry): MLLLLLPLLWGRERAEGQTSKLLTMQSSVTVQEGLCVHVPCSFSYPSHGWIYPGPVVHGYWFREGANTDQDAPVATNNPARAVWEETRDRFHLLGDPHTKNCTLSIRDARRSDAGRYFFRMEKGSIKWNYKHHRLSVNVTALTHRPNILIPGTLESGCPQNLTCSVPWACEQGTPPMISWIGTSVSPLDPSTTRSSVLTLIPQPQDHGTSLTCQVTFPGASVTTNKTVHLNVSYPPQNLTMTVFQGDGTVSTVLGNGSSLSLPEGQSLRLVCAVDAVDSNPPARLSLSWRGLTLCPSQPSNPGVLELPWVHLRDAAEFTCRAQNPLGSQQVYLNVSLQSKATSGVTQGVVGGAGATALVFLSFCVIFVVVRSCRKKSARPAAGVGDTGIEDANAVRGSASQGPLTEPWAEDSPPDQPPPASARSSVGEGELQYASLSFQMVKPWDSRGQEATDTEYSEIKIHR

[5] = system: Trypanosoma cruzi; test: Trypanosoma cruzi phosphomannomutase and mannose-1-phosphate guanylyltransferase assay; assay type: functional; settings: 10 µM
[6] = biological target: T2, Arginase-2, mitochondrial (Homo sapiens) (UniProt P78540); test: in vitro enzyme assay to detect the production of urea directly proportional to the activity of Arginase II; assay type: functional; settings: 33.3 µM; further: in the data most compounds retested in dose-response had high values
T2 sequence (whole entry): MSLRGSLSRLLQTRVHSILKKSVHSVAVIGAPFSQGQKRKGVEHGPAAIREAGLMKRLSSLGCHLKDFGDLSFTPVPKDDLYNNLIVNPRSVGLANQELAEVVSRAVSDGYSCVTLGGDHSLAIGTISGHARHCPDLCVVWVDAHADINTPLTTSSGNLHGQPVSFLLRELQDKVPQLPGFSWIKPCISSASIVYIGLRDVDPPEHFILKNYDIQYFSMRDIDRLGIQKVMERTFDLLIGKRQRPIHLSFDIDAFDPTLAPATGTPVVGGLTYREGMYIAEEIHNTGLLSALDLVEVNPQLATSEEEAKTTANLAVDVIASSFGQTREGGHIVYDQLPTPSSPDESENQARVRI

[7] = biological target: T3, Proteasome subunit beta (Trypanosoma cruzi) (UniProt O96673); test: Trypanosoma cruzi proteasome chymotrypsin-like activity (TcProtChymo) assay.; further: in the data most compounds retested in dose-response had high values; assay type: functional; settings: 9.37 µM
T3 sequence (whole entry): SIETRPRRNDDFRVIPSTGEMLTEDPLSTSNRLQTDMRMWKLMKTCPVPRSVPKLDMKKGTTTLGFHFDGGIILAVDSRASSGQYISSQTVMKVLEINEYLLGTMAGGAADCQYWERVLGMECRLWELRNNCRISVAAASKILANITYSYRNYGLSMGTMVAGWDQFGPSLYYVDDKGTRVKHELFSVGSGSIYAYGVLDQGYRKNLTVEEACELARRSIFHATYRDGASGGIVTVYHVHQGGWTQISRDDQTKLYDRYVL

[8] = species: Homo sapiens; test: To identify inhibition of the IFN signalling (Jak-Stat) pathway via expression of an eGFP reporter gene under the control of an IFN-stimulated response element (ISRE) containing MxA promoter.; assay type: functional; settings: 30 µM
[9] = biological target: T4, Tyrosyl-tRNA synthetase, putative (Trypanosoma cruzi (strain CL Brener)) (UniProt Q4DSP6); test: Trypanosoma cruzi tyrosyl tRNA synthetase (TcYRS) _High Tyrosine SOP; assay type: functional; settings: 30 µM; further: in the data most compounds retested in dose-response had high values
T4 sequence (whole entry): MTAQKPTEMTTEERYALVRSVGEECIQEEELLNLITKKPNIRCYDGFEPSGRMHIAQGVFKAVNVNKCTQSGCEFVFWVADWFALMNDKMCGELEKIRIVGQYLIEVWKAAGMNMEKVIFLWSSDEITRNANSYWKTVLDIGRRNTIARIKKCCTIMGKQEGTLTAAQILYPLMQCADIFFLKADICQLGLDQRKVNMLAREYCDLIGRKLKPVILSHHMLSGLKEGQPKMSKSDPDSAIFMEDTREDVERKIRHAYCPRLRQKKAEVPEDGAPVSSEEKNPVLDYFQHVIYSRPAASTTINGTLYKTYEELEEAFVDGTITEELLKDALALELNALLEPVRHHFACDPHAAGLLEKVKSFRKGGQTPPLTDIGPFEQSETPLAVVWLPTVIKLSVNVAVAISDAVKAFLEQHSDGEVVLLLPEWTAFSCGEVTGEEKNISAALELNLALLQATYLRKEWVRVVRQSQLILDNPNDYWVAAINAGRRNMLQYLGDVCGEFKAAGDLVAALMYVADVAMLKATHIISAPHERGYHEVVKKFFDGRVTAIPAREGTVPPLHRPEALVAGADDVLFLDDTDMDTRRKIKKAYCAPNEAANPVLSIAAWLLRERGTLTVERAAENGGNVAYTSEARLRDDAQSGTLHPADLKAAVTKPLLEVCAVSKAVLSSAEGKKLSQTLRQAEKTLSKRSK

[10] = biological target: T4, Tyrosyl-tRNA synthetase, putative (Trypanosoma cruzi (strain CL Brener)); test: Trypanosoma cruzi tyrosyl tRNA synthetase (TcYRS) SOP; assay type: functional; settings: 30 µM
[11] = biological target: Chromo domain-containing protein 1 (Saccharomyces cerevisiae (strain ATCC 204508 / S288c) (Baker's yeast)) (UniProt P32657); test: ScCHD-1 Enzyme Inhibition Assay; assay type: functional; settings: 30 µM; further: in the data most compounds retested in dose-response had high values
Sequence of Chromo domain-containing protein 1 (Saccharomyces cerevisiae (strain ATCC 204508 / S288c) (Baker's yeast)) (P32657 whole entry, the tested form may be a part): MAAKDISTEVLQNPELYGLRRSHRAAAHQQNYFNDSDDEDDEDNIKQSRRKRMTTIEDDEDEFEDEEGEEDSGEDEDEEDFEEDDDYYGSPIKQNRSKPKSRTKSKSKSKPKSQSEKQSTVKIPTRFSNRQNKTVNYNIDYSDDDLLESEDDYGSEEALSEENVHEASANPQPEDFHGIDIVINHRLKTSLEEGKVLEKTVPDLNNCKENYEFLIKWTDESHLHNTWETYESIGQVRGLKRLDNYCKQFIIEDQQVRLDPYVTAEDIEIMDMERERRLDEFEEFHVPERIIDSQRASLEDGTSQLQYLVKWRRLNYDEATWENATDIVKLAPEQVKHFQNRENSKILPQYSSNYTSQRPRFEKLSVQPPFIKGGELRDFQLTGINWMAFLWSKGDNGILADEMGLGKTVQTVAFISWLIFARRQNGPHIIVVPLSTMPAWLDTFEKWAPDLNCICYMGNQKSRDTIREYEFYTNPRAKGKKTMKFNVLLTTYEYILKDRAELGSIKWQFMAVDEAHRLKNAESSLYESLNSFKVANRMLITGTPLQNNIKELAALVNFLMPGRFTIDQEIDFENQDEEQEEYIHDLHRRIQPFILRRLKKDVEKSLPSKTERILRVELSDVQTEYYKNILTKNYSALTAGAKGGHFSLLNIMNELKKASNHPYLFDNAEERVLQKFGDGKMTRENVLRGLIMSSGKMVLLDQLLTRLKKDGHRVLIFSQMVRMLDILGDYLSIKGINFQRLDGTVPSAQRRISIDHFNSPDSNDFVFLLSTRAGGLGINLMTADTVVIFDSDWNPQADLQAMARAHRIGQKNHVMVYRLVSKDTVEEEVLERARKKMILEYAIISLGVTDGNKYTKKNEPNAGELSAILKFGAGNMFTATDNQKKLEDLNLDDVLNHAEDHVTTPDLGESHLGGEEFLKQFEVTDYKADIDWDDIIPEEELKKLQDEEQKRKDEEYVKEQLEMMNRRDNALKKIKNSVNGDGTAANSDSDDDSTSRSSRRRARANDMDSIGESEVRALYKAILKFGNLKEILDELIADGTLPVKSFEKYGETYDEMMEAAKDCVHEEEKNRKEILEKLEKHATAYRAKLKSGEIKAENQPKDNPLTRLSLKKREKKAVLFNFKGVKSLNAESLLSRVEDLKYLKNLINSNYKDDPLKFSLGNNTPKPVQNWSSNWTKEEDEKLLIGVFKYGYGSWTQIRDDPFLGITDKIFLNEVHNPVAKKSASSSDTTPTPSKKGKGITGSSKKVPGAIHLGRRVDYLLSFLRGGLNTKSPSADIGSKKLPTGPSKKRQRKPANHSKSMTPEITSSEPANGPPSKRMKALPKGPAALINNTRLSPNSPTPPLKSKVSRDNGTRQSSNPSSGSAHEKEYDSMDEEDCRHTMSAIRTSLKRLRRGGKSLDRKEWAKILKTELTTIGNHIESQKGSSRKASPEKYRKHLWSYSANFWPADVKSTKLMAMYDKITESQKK

Sequence of Protein translocase subunit SecA (Escherichia coli (strain K12)) (P10408 whole entry): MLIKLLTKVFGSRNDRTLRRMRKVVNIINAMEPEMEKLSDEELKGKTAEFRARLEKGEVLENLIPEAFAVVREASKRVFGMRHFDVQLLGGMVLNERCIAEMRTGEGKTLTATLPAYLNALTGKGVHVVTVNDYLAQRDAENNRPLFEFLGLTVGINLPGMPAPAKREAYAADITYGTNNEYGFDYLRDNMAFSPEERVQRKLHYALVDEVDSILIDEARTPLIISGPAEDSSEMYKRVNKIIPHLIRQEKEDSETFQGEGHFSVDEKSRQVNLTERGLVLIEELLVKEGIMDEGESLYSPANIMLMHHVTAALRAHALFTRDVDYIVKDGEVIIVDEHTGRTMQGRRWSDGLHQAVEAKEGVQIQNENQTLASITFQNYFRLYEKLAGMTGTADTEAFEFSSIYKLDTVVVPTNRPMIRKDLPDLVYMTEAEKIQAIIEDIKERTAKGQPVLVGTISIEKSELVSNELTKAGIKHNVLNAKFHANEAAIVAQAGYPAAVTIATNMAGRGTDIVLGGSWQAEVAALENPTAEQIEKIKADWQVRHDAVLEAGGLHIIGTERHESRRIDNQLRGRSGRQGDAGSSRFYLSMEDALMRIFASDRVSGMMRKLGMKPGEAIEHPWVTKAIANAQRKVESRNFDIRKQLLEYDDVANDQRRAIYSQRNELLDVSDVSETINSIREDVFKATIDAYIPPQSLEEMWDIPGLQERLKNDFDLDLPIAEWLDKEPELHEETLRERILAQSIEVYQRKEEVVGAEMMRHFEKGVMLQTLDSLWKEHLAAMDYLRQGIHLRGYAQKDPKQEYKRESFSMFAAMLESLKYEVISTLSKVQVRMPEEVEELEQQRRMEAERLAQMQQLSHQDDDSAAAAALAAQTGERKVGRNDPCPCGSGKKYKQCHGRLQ

Structure (SMILES) | Percent Effect [1] | Percent Effect [2] | Percent Effect [3] | Percent Effect [4] | Percent Effect [5] | Percent Effect [6] | Percent Effect [7] | Percent Effect [8] | Percent Effect [9] | Percent Effect [10] | Percent Effect [11]
O=C([C@@H]1COC[C@H]2CN(C3CCOCC3)C[C@H]21)N1CCCCO1 | 0.287% | 13.3% | -0.78% | -8.11% | 0.386% | -46.4% | 6.67% | 7.44% | 2.08% | 20% | -6.62%
CCC(=O)NCc1cc(Br)ccc1OC(F)F | -4.17% | 8% | -2.35% | 7.52% | 3.41% | 1.04% | 13.6% | -8.01% | 9.29% | 18.5% | -6.17%
Cc1ccc(-n2nnc(CC(=O)N3CCOCC3)c2C)cc1 | -3.24% | 18.2% | -1.18% | 11.4% | 5.61% | -12.4% | 13% | 6.11% | 6.45% | 18.5% | -6.8%
CC(C)N(CC(N)=O)Cc1csc(Cc2ccccc2)n1 | -3.88% | 12.7% | 0.223% | -4.46% | -6.7% | 0% | 5.82% | 41.7% | -1.48% | 11.4% | -6.32%
O=C(NCc1csc(Br)c1)c1ccncc1 | -2.58% | 19% | 5.52% | 2.28% | 0.103% | 2.8% | 11.3% | 21.8% | -1.04% | 15.2% | -29.5%
CC(=O)N1[C@H](Cn2cncn2)C[C@@H]2CN(S(C)(=O)=O)CC[C@@H]21 | -4.17% | 10.4% | 1.39% | 9.47% | 9.54% | -74.5% | 14.5% | -25.9% | 4.3% | 16.1% | -4.74%
O=C(NCCNc1ncccn1)c1ccc(-c2ccco2)[nH]c1=O | -5.27% | 27% | -6.43% | 9.97% | 1.23% | -11.6% | 15.9% | 6.48% | 8.37% | 23.5% | -11.4%
Cc1n[nH]cc1CNc1ccc2c(c1)CN(C(=O)OC(C)(C)C)CC2 | -2.19% | 5.2% | -9.51% | 0.686% | 2.26% | -8.28% | 15.5% | 68.8% | 2.15% | 3.7% | -6.66%
O=C(NCCN1CCCCCC1=O)c1n[nH]c(=O)c2ccccc12 | -2.33% | 15.6% | 17.8% | -3.89% | -11.1% | 2.13% | 6.42% | 27.5% | -6.8% | 9.76% | -3%
Cc1nc(COc2cccc(C#N)c2)no1 | -1.52% | 21.1% | -5.19% | 8.22% | 5.13% | -0.36% | 8.21% | -0.09% | 10.3% | 25.9% | -8.11%
CN(C)CCCNC(=O)CNC(=O)N1CCc2c([nH]c3ccccc23)C1 | -6.34% | -1.33% | 20.1% | -2.5% | -2.16% | -10.4% | 9.06% | 13.6% | 1.06% | -5.13% | -6.13%
O=C(NCc1ccncc1)N(Cc1ccccc1F)C1CC1 | -6.03% | 18.7% | -7.25% | 29.6% | 10.2% | 51% | 17.1% | 5.89% | 2.73% | 16.1% | -6.63%
Cc1ccsc1C(=O)N1CC(C(=O)NCC2CC2)C2(CCOCC2)C1 (configuration not stated) | -6.49% | 7.79% | 87.3% | -3.49% | -9.57% | 1.94% | 8.36% | 27.5% | 0% | -3.85% | -7.68%
CC(C)c1nc(CN(C)C2CCN(CC(F)(F)F)C2)no1 (configuration not stated) | -5.29% | 5.48% | -3.78% | -4.08% | -0.588% | 2.73% | 6.57% | -2.57% | 4.3% | 10% | -1.35%
CCc1nc2n(n1)CC(NCc1noc(-c3ccccc3)n1)CC2 (configuration not stated) | -5.91% | 5.26% | -5.76% | 10.4% | 9.06% | 2.52% | -2.28% | -13.2% | 3.45% | 16.1% | -6.43%
CC(C)n1ccc(-c2cc(C(=O)N3CCCC3)c3ccccn23)n1 | 2.31% | 13.5% | 128% | -12.1% | -4.79% | 0.319% | 3.69% | 65.6% | -1.08% | -2.56% | -12%
CCc1ncc2c(n1)CN(C(=O)COC)C2 | -3.52% | 8.22% | -3.13% | -3.99% | 2.55% | 1.36% | 12.1% | 8.48% | 9.68% | 22.5% | -4.35%
COCCc1noc(CNC2CCCN(c3cccnn3)C2)n1 (configuration not stated) | -5.96% | -5.2% | -0.848% | -4.06% | -3.25% | 11% | 19.3% | 3.62% | 0% | -3.7% | 0.853%
Cc1ccccc1Cc1cnc(NC(=O)C2CNC(=O)N2)s1 (configuration not stated) | -3.2% | 3.8% | -1.9% | 0.365% | 2.36% | -4.95% | 13.7% | 22.3% | 2.08% | 15.2% | -23.7%
CN(C)C(=O)CNC(=O)CCn1ncc2c(Cl)cccc21 | -5.52% | 4% | 2.92% | 1.65% | 3.73% | -7.57% | 14.1% | 16.1% | 2.12% | 7.69% | -12.3%
CC(NC(=O)CSCC#N)c1cccc(NC(=O)c2ccccc2)c1 (configuration not stated) | -6.35% | 15.8% | -4.8% | 13.9% | 4.76% | 1.08% | 8.38% | 12.6% | 5.42% | 23.5% | -7.99%
Cc1cnn(CC2CCCCN2C(=O)Cc2csc(C)n2)c1 (configuration not stated) | -3.54% | -3.8% | 5.27% | 1.29% | -5.64% | -0.645% | 6.17% | 13.6% | 2.08% | -2.53% | -19.5%
